Data taken from PubChem BioAssay (NCATS).
Results filed as inconclusive are left out. A number with no mark means an inactive call. Calls come from the whole dose curve.

molecular target: Atrial natriuretic peptide receptor 1 (Homo sapiens) (UniProt P16066); assay: Natriuretic polypeptide receptor (hNpr1) antagonism - Pilot screen (AID 1347049); settings: hNpr1 cells, antagonist mode cGMP read-out; series mostly up to 57.5 µM; activity change, negative = inhibition: at the top concentration;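 note: agonist-evoked cGMP luminescence read 20 min after hNppA addition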
Sequence (P16066 whole entry, looked up): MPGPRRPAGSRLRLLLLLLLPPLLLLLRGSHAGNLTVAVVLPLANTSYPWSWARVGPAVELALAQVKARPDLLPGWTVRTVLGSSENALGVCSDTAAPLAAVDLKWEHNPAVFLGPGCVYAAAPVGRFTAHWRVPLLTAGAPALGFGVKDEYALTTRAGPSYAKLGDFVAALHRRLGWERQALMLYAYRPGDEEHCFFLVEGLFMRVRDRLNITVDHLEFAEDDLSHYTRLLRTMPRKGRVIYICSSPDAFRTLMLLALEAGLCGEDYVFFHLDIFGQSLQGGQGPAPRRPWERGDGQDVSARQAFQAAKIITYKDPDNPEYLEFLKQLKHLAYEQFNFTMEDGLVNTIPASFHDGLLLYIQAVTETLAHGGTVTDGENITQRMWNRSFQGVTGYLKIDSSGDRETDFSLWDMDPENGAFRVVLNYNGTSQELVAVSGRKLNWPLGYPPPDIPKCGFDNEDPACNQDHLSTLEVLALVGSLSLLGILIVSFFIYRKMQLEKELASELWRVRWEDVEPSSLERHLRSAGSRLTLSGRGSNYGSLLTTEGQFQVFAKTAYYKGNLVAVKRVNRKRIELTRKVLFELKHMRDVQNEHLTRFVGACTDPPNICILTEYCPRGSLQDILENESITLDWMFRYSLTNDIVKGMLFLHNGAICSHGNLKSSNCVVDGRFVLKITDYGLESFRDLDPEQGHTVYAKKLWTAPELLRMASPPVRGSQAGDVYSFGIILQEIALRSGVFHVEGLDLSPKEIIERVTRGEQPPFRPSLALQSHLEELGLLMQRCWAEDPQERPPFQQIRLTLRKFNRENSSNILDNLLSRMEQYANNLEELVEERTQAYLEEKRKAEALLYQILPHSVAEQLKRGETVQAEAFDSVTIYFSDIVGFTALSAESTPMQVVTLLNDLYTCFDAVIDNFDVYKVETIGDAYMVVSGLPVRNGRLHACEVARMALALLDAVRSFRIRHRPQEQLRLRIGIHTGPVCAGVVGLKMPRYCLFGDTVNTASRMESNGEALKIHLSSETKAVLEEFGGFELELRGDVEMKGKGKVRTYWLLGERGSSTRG
Method in brief: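 cGMP-sensor HEK293/hNpr1 cells, 1500/well, plated overnight at 37C. 2% GloSensor reagent, 2 h RT. Compound (23 nL pin transfer) 30 min RT, baseline luminescence pre-read. 0.1 nM hNppA, 20 min RT, post-read.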
% is set by controls: 0 for no effect and ±100 for the full control effect.

Row | Compound | activity change, negative = inhibition [%]
1 | O=C1OC(=O)C2C3CCC(O3)C12 (stereo not drawn) | -1.76
2 | Oc1cc2c(cc1O)C(c1ccccc1)CNCC2 (stereo not drawn) | 9.4
3 | COc1cc(/C=C(\C#N)C(=O)c2ccc(O)c(O)c2)cc(I)c1O | -18
4 | COc1cc(N)c(Cl)cc1C(=O)OCCN1CCCCC1 | 8.43
5 | O=C(O)/C(=C/c1c(C(=O)O)[nH]c2cc(Cl)cc(Cl)c12)c1ccccc1 | 4.95
6 | NC1C=CC=C(C(=O)O)C1 (stereo not drawn) | 3.58
7 | CSC(=N)N | 5.02
8 | CCCCCCCCCC[Si](C)(C)CCC(=O)NC(Cc1ccc(C)cc1)c1ccccc1 (stereo not drawn) | 7.28
9 | C[N+](C)(C)CC=O | -4.99
10 | N=C(N)SCCc1cnc[nH]1 | -5.33
11 | CC(C)[C@@H]1CC[C@@H](C)C[C@@H]1P(=O)(c1ccccc1)c1ccccc1 | 9.04
12 | Nc1ccc2c3c(cccc13)C(=O)NC2=O | 5.62
13 | COc1cc2c(CCNC(C)=O)c[nH]c2cc1O | 4.85
14 | Cn1cc(C(F)(F)F)nc1-c1ccc(OCC(O)CNCCOc2ccc(O)c(C(N)=O)c2)cc1 (stereo not drawn) | 2.98
15 | COc1ccc(-c2cc3ncc(C)n3c(Nc3ncccc3C(N)=O)n2)cc1OC | 11.7
16 | NCCCCN | 13
17 | N=S(=O)(O)Cc1noc2ccccc12 | 2.78
18 | NCC(O)(CS(=O)(=O)O)c1ccc(Cl)cc1 (stereo not drawn) | 16.9
19 | NC(=O)CC[C@H](N)C(=O)O | 3.7

Row | Compound | activity change, negative = inhibition [%]
20 | CN[C@H](CC(=O)O)C(=O)O | 13.2
21 | COc1ccc2c(c1)c(CC(=O)O)c(C)n2Cc1ccc(Cl)cc1 | 0.638
22 | CSC(N)=NCCC[C@H](N)C(=O)O | 14.3
23 | NCCS(=O)O | -3.3
24 | Nc1nc2c(nc(Br)n2C2OC3COP(=O)(O)O[C@@H]3C2O)c(=O)[nH]1 (stereo partly drawn) | 18.2
25 | NCCC1CCCC(CCN)N1 (stereo not drawn) | 13.2
26 | NCCCCN=C(N)N | 3.16
27 | O=C(c1ccc2c(c1)OCCO2)N1CCCCC1 | -0.207
28 | CN1CCN(c2nc3cc(C(F)(F)F)ccc3n3cccc23)CC1 | 2.23
29 | Oc1cc(O)c2c(c1)O[C@H](c1ccc(O)c(O)c1)[C@@H](O)C2 | 2.06
30 | CC(=O)[C@H]1CCC2C3CC=C4C[C@@H](OS(=O)(=O)O)CC[C@]4(C)C3CC[C@@]21C (stereo partly drawn) | 1.03
31 | CN(C)C(=O)/N=N/C(=O)N(C)C | 4.6
32 | CNC(=O)c1cc2c(cn1)[nH]c1ccccc12 | 4.92
33 | N=C(N)c1ccc(OCCCCCOc2ccc(C(=N)N)cc2)cc1 (tested in a mixture with another compound) | -0.239
34 | CCCn1c(=O)c2c(ncn2C)n(CCC)c1=O | -3.75
35 | C=C1C[C@@]23CC[C@H]4[C@@](C)(CCC[C@@]4(C)C(=O)O)[C@@H]2CC[C@]1(O)C3 | 10.4
36 | OC[C@H]1O[C@H](n2cnc3c(N[C@H]4CCC[C@@H]4O)ncnc32)[C@H](O)[C@@H]1O | 22.7
37 | Cc1nc(N=Nc2ccc(C(=O)O)cc2)c(COP(=O)(O)O)c(C=O)c1O | 7.87
38 | O=C(O)C1=CCCN(CCON=C(c2ccccc2)c2ccccc2)C1 | 0.37
